Among the test systems are SR leukemia; RPMI-8226 leukemia; OVCAR-8 ovarian; OVCAR-5 ovarian; OVCAR-4 ovarian; SK-OV-3 ovarian; IGROV1 ovarian; OVCAR-3 ovarian; HS 578T breast; NCI/ADR-RES ovarian.
What all share (assay): NCI-60 one-dose screen, 48 h (100 = growth as untreated, 0 = no growth, -100 = all killed)
What all share (conditions): 10 µM unless noted

The panel holds about 83,000 compounds, 20% with a hit somewhere; the sample as a whole holds those more often.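 Single-dose data. Exposure time 48 hours. Values below 10 considered active.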 Unmarked numbers belong to inactive results. Calls of active or inactive are those of the source.

Growth data for 13 molecules are collected here from PubChem BioAssay (NCI).

Take `C#CCOc1ccccc1/C=N/Nc1nc(-c2ccc(Cl)cc2)cs1`: the growth in the assay with SR leukemia is 101%; with RPMI-8226 leukemia it was 91.5%; in the assay on OVCAR-8 ovarian, 98.1%; with OVCAR-5 ovarian it was 92.3%; in the assay with OVCAR-4 ovarian, 87.8%; in the assay on SK-OV-3 ovarian, 93.9%. In addition, the growth is 77.8% in the assay with IGROV1 ovarian, 98.8% in the assay on OVCAR-3 ovarian, 99.6% in the assay with HS 578T breast and 94.2% in the assay with NCI/ADR-RES ovarian.

As to `CCN(CC)S(=O)(=O)c1ccc(-c2nc(C(Cl)Cl)nc3cc(-c4ccc(F)cc4)nn23)cc1`, the growth in the assay with SR leukemia is 30.8%; in the assay with RPMI-8226 leukemia, 6.42% (active); in the assay with OVCAR-8 ovarian, 27.6%; in the assay on OVCAR-5 ovarian, 51.6%; in the assay with OVCAR-4 ovarian it was 45.2%; in the assay on SK-OV-3 ovarian it was 42.7%. The growth in the assay on IGROV1 ovarian is 56.9%; in the assay with OVCAR-3 ovarian it was 16.8%; with HS 578T breast, 36.4%; in the assay on NCI/ADR-RES ovarian it was 23.5%.

As for `CC1CCN(CC(=O)Nn2c(COc3ccccc3)nc3ccccc3c2=O)CC1`, the growth in the assay on SR leukemia was 30.5%; in the assay with RPMI-8226 leukemia, 76.8%; in the assay with OVCAR-8 ovarian it was 98.5%; in the assay on OVCAR-5 ovarian, 101%; in the assay on OVCAR-4 ovarian it was 94.9%; with SK-OV-3 ovarian, 77%. In addition, the growth with IGROV1 ovarian is 73.1%; with OVCAR-3 ovarian, 94.8%; with HS 578T breast, 86.1%; in the assay on NCI/ADR-RES ovarian, 71.6%.

Regarding `Cn1cc(-c2nnc(N)nc2-c2c[nH]c3ccc(F)cc23)c2cc(Br)ccc21`, the growth in the assay with SR leukemia is 4.93% (active); with RPMI-8226 leukemia, 5.9% (active); with OVCAR-8 ovarian, 34.4%; with OVCAR-5 ovarian, 68.3%; in the assay on OVCAR-4 ovarian it was 50.1%; in the assay with SK-OV-3 ovarian it was 33.7%. The growth is 34.6% in the assay with IGROV1 ovarian, 10.7% in the assay with OVCAR-3 ovarian, 7.85% (active) in the assay on HS 578T breast and 15.2% in the assay on NCI/ADR-RES ovarian.

Turning to `O=C(CCCCCCNC(=O)C(O)(O)C(F)(F)F)Nc1ncc(-c2ccc(Br)cc2)s1`, the growth is 8.24% (active) in the assay on SR leukemia; 11.2% with RPMI-8226 leukemia; 1.13% (active) with OVCAR-8 ovarian; -2.49% (active) in the assay on OVCAR-5 ovarian; 21.8% with OVCAR-4 ovarian; -14.6% (active) in the assay with SK-OV-3 ovarian. Further, the growth in the assay with IGROV1 ovarian was -21.8% (active); with OVCAR-3 ovarian it was -58.1% (active); with HS 578T breast, 16.6%; with NCI/ADR-RES ovarian, -4.64% (active).

For `COc1ccc(/C=N/NC(=O)CSc2nc(-c3cnccn3)cc(-c3cccs3)c2C#N)cc1`, the growth is 65.3% in the assay on SR leukemia; 48.3% in the assay with RPMI-8226 leukemia; 61.4% in the assay with OVCAR-8 ovarian; 103% with OVCAR-5 ovarian; 92.6% in the assay on OVCAR-4 ovarian; 75.6% with SK-OV-3 ovarian. In addition, the growth in the assay on IGROV1 ovarian was 90.7%; in the assay on OVCAR-3 ovarian it was 90.6%; in the assay with HS 578T breast, 64.6%; in the assay on NCI/ADR-RES ovarian, 65.8%.

Turning to `CS(=O)(=O)c1ccc(/C(=N/N=C(N)N)c2ccc(F)cc2)cc1`, the growth is 24.1% in the assay with SR leukemia; 91.4% in the assay with RPMI-8226 leukemia; 98.4% in the assay on OVCAR-8 ovarian; 115% in the assay on OVCAR-5 ovarian; 101% in the assay with OVCAR-4 ovarian; 108% in the assay on SK-OV-3 ovarian. Besides, the growth is 110% in the assay on IGROV1 ovarian, 95.6% in the assay on OVCAR-3 ovarian, 93.4% in the assay with HS 578T breast and 95.7% in the assay on NCI/ADR-RES ovarian.

As for `CC1(C)CC[C@]23CC[C@]4(C)[C@H](CC[C@@H]5[C@@]6(C)CC[C@H](N)C(C)(C)[C@@H]6CC[C@]54C)[C@H]2[C@H]1OC3`, the growth in the assay with SR leukemia was -22.5% (active); in the assay with RPMI-8226 leukemia it was -24.1% (active); in the assay on OVCAR-8 ovarian, 85.6%; in the assay with OVCAR-5 ovarian, 112%; with OVCAR-4 ovarian it was 96.7%; in the assay on SK-OV-3 ovarian, 101%. Besides, the growth in the assay on IGROV1 ovarian is 69.9%; in the assay on OVCAR-3 ovarian, 70.2%; with HS 578T breast, 94.4%; with NCI/ADR-RES ovarian, 2.93% (active).

Regarding `CN(C)c1ccc(/C=N/Nc2nc(N/N=C/c3ccc(N(C)C)cc3)nc(N3CCCCC3)n2)cc1`, the growth in the assay with SR leukemia is -14.1% (active); with RPMI-8226 leukemia, 32.6%; with OVCAR-8 ovarian it was 56.6%; in the assay with OVCAR-5 ovarian, 96.1%; with OVCAR-4 ovarian it was 106%; with SK-OV-3 ovarian, 132%. Further, the growth in the assay on IGROV1 ovarian is 93.8%; with OVCAR-3 ovarian it was 65.6%; in the assay with HS 578T breast it was 106%; in the assay with NCI/ADR-RES ovarian, 58.3%.

In the case of `CC(=O)Nc1ccccc1-c1nc2ccccc2s1`, the growth in the assay with SR leukemia was 110%; in the assay with RPMI-8226 leukemia, 113%; in the assay on OVCAR-8 ovarian it was 103%; in the assay on OVCAR-5 ovarian it was 102%; with OVCAR-4 ovarian it was 97.4%; in the assay on SK-OV-3 ovarian it was 108%. Moreover, the growth in the assay on IGROV1 ovarian was 101%; in the assay on OVCAR-3 ovarian, 112%; with HS 578T breast, 106%; with NCI/ADR-RES ovarian it was 98.5%.

Consider `CN1CCN(c2ccc(Nc3nc(NCCNC(=O)c4ccc(F)cc4)c4sccc4n3)cc2)CC1`, for which the growth in the assay with SR leukemia was 0.604% (active); in the assay with RPMI-8226 leukemia it was 32.1%; with OVCAR-8 ovarian it was 77.4%; in the assay with OVCAR-5 ovarian, 85.3%; in the assay on OVCAR-4 ovarian, 61.1%; in the assay with SK-OV-3 ovarian it was 125%. Also, the growth was 87.7% in the assay with IGROV1 ovarian, 86.2% in the assay on OVCAR-3 ovarian, 75.6% in the assay on HS 578T breast and 88.5% in the assay on NCI/ADR-RES ovarian.

For `COc1ccc(C2c3[nH]c4ccc(Cl)cc4c3CCN2c2oc(CO)nc2C#N)cc1` (stereo not given), the growth was 17.4% in the assay on SR leukemia; 46.3% in the assay with RPMI-8226 leukemia; 45.9% in the assay on OVCAR-8 ovarian; 78.1% in the assay with OVCAR-5 ovarian; 69.7% in the assay with OVCAR-4 ovarian; 101% in the assay with SK-OV-3 ovarian. In addition, the growth is 39.4% in the assay on IGROV1 ovarian, 46.7% with OVCAR-3 ovarian, 69.1% in the assay with HS 578T breast and 43% with NCI/ADR-RES ovarian.

As to `COc1ccc(C2CC(c3cccc(OCCCCOc4cccc(C5=NN(C(C)=O)C(c6ccc(OC)cc6)C5)c4)c3)=NN2C(C)=O)cc1` (stereo not given), the growth in the assay on SR leukemia was 39.3%; with RPMI-8226 leukemia it was 33.8%; in the assay with OVCAR-8 ovarian, 68.2%; in the assay with OVCAR-5 ovarian, 96.2%; in the assay with OVCAR-4 ovarian, 20%; in the assay with SK-OV-3 ovarian it was 83.5%. Further, the growth with IGROV1 ovarian was 83.8%; in the assay on OVCAR-3 ovarian, 68.2%; in the assay on HS 578T breast, 89.3%; with NCI/ADR-RES ovarian it was 75.7%.
